Data on 16 compounds can be found in PMC11062922 (Nature Chemical Biology, 2023).

Parameters in all cases: species or system human, MV4-11 + K-562 + COLO205 + SK-N-BE2 + OVCAR-8
For assay [1], the system named is SIK2. To be noted: read-out: apparent Kd, compound concentrations: 100 nM and 1000 nM (sheet 'Samples'), n = 1.
Assay [2] concerns AKT2. Particulars: read-out: apparent Kd; compound concentrations:100 nM and 1000 nM (sheet 'Samples'); n = 1.
Assay [3] concerns MAPK14. To be noted: read-out: apparent Kd, n = 1.
The subject of assay [4] is TGFBR1. To be noted: read-out: apparent Kd, n = 1.
Assay [5] has as its system ACAD11. To be noted: read-out: apparent Kd; compound concentrations: 100 nM and 1000 nM (sheet 'Samples'), CATDS: 2.6823851715364801E-2; n = 1.
Assay [6] concerns ACVR1B. To be noted: read-out: apparent Kd, compound concentrations: 100 nM and 1000 nM (sheet 'Samples'), n = 1.
The test system of assay [7] is ACVR1. Particulars: read-out: apparent Kd, compound concentrations: 100 nM and 1000 nM (sheet 'Samples'), n = 1.
Assay [8] has as its system GSK3A. Particulars: read-out: apparent Kd, n = 1.
For assay [9], the system named is GSK3B. To be noted: read-out: apparent Kd, n = 1.
Assay [10] relates to ZAK. To be noted: read-out: apparent Kd, n = 1.
The subject of assay [11] is FLT3. To be noted: read-out: apparent Kd, compound concentrations: 100 nM and 1000 nM (sheet 'Samples'), n = 1.
The test system of assay [12] is DYRK1A. Particulars: read-out: apparent Kd, compound concentrations: 100 nM and 1000 nM (sheet 'Samples'), n = 1.
Assay [13] concerns EPHA1. To be noted: read-out: apparent Kd, compound concentrations: 100 nM and 1000 nM (sheet 'Samples'), n = 1.
Assay [14] relates to AURKB. Particulars: read-out: apparent Kd, compound concentrations: 100 nM and 1000 nM (sheet 'Samples'), n = 1.
Assay [15] concerns DDR1. Particulars: read-out: apparent Kd; compound concentrations: 100 nM and 1000 nM (sheet 'Samples'), CATDS: 1.7451025116255701E-2; n = 1.
In assay [16] the test system is SRC. Particulars: read-out: apparent Kd, compound concentrations: 100 nM and 1000 nM (sheet 'Samples'), n = 1.
For assay [17], the system named is TNK1. To be noted: read-out: apparent Kd, n = 1.
The subject of assay [18] is CSK. To be noted: read-out: apparent Kd; compound concentrations: 100 nM and 1000 nM (sheet 'Samples'), CATDS: 1.6993908707239901E-2; n = 1.
Assay [19] has as its system LYN. Particulars: read-out: apparent Kd; compound concentrations: 100 nM and 1000 nM (sheet 'Samples'), CATDS: 2.6094910864106001E-2; n = 1.
[20] abbreviates: compound concentrations:100 nM and 1000 nM (sheet 'Samples').

Where two headings read alike, the source gives them in different places.

Consider `Cc1cccc(Nc2nc(NCCN)ncc2C(N)=O)c1` [GSK1292139B], for which, in assay [1] (CATDS: 8.4015516979832894E-2), the potency estimated from few doses was 0.925 µM.
On to `Cc1cccc(-c2cc(-c3c[nH]nc3-c3ccccn3)ccn2)c1` [GW679395X], for which the potency estimated from few doses in assay [2] is 2.34 µM; in assay [3] (setting [20]) it was 1.29 µM; in [4] (setting [20]), 2.19 µM.
For the compound `COc1cccc(-n2ncc3c(N/N=C/c4ccc(C(=O)NCCN(C)C)cc4)ncnc32)c1.Cl` [GW784307A], the potency estimated from few doses in assay [5] is 1.62 µM; in [6] (CATDS: 4.53928679778344E-2) it was 0.315 µM; in assay [7] (CATDS: 0.29663347499665699), 0.0126 µM; in [8] (compound concentrations: 100 nM and 1000 nM (sheet 'Samples'), CATDS: 8.2277419546057398E-2), 0.089 µM; in assay [9] (compound concentrations: 100 nM and 1000 nM (sheet 'Samples'), CATDS: 7.3478066296280203E-2) it was 0.11 µM; in assay [4] (compound concentrations: 100 nM and 1000 nM (sheet 'Samples'), CATDS: 3.91809843911003E-2), 0.46 µM. The potency estimated from few doses in assay [10] (compound concentrations: 100 nM and 1000 nM (sheet 'Samples'), CATDS: 3.20798372195591E-2) is 0.834 µM.
In the case of `COc1ccc(-n2cnc3c(N)ncnc32)cc1` [SKF-97236], the potency estimated from few doses was 0.598 µM in assay [11] (CATDS: 0.20462680651790399); 1.39 µM in assay [3] (compound concentrations: 100 nM and 1000 nM (sheet 'Samples'), CATDS: 0.140639496900372).
Take `Nc1nc(-c2cccnc2)c(-c2ccnc3ccccc23)s1` [GW684083X]: the potency estimated from few doses in [10] (setting [20]) was 1.44 µM.
With `CCc1nc(-c2cccc(N(C)S(=O)(=O)c3ccccc3)c2)c(-c2ccnc(Nc3ccc(N4CCN(C(C)=O)CC4)nc3)n2)s1` [GSK1645895A], in assay [10] (compound concentrations: 100 nM and 1000 nM (sheet 'Samples'), CATDS: 0.12983068767625999), the potency estimated from few doses was 2.3 µM.
As for `COc1ccccc1CNC1=NC(=O)/C(=C/c2ccc3ncccc3c2)S1` [RO4503315-000], the potency estimated from few doses in assay [12] (CATDS: 8.6327639243549595E-2) is 0.596 µM.
With `O=C1N=C(NCC(CO)c2ccccc2)S/C1=C\c1ccc2ncccc2c1` (stereo not shown) [RO4582641-000], in [12] (CATDS: 9.2693691803080097E-2), the potency estimated from few doses is 0.353 µM.
In the case of `Cc1ccc(O)cc1Nc1ccnc2cc(-c3ccccn3)ccc12.Cl` [GW440139A], the potency estimated from few doses was 0.00988 µM in [6] (CATDS: 0.14783179697021401); 0.556 µM in [7] (CATDS: 2.9577067141002798E-2); 0.0389 µM in assay [13] (CATDS: 6.90247660864724E-2); 0.115 µM in assay [4] (compound concentrations: 100 nM and 1000 nM (sheet 'Samples'), CATDS: 4.4422303259643102E-2).
In the case of `O=C1N=C(NCCc2ccccc2F)S/C1=C\c1ccc2ncccc2c1` [RO4498483-000], the potency estimated from few doses in assay [12] (CATDS: 8.8096211342070505E-2) is 0.883 µM; in [11] (CATDS: 7.3322298638159894E-2), 1.52 µM.
With `CN1C(=O)c2ccccc2N(C)c2nc(Nc3cnn(C4CCNCC4)c3)ncc21` [XMD-17-51], the potency estimated from few doses in [6] (CATDS: 2.1196121470028601E-2) was 0.383 µM; in [7] (CATDS: 1.6735726463305099E-2), 0.805 µM; in [14] (CATDS: 0.169613052671825), 0.00684 µM; in assay [15], 0.697 µM; in assay [1] (CATDS: 2.05809527554131E-2), 0.416 µM; in assay [16] (CATDS: 1.6357706357996601E-2), 0.875 µM. Also, the potency estimated from few doses in assay [4] (compound concentrations: 100 nM and 1000 nM (sheet 'Samples'), CATDS: 2.2276499347081799E-2) was 0.333 µM; in assay [17] (compound concentrations: 100 nM and 1000 nM (sheet 'Samples'), CATDS: 2.1534980047370499E-2) it was 0.366 µM.
In the case of `O=C1N=C(NCc2ccccc2)S/C1=C\c1ccc2ncccc2c1` [RO4442080-000], the potency estimated from few doses in assay [12] (CATDS: 9.0282965342826302E-2) was 1.32 µM.
Turning to `CNC1=NC(=O)/C(=C/c2ccc3ncccc3c2)S1` [RO4595949-000], in [12] (CATDS: 0.10780330705145599), the potency estimated from few doses was 0.209 µM.
For the compound `COc1cc2ncn(-c3cc(OCCCc4ccccc4)c(C(N)=O)s3)c2cc1OC` [GSK205189A], the potency estimated from few doses was 0.575 µM in assay [8] (setting [20]), 1.11 µM in assay [9] (setting [20]) and 0.0423 µM in assay [17] (setting [20]).
For the compound `CN1CCN(Cc2cccc(-c3ccc4c(Nc5ccc(Oc6ccccc6)cc5)ccnc4c3)c2)CC1` [GW578342X], the potency estimated from few doses in assay [16] (CATDS: 9.2821429290207799E-2) was 0.825 µM.
On to `CN(C)Cc1ccc(-c2ccc3c(Nc4ccc(Oc5ccccn5)cc4)ccnc3c2)o1` [GW567148X], for which the potency estimated from few doses in assay [14] (CATDS: 1.8860841823088701E-2) is 1.2 µM; in assay [18], 1.76 µM; in assay [13] (CATDS: 2.4503846064608301E-2) it was 0.577 µM; in assay [11] (CATDS: 2.7806184989220401E-2), 0.433 µM; in assay [8] (compound concentrations: 100 nM and 1000 nM (sheet 'Samples'), CATDS: 2.2236241466677201E-2) it was 0.736 µM; in assay [9] (compound concentrations: 100 nM and 1000 nM (sheet 'Samples'), CATDS: 1.84231194054994E-2) it was 1.3 µM. The potency estimated from few doses in [19] is 0.499 µM; in assay [16] (CATDS: 3.3500581656618303E-2) it was 0.297 µM; in assay [17] (compound concentrations: 100 nM and 1000 nM (sheet 'Samples'), CATDS: 3.2421651582332497E-2) it was 0.316 µM.
